Potency and affinity values are given separately. Active and inactive are the calls of the source. Cut-off not given; nearly all actives show IC50 up to about 0.98 µM.
What follows are molecules tested against Calcium-dependent protein kinase 1 (Plasmodium falciparum (isolate 3D7)) (UniProt P62344) (assay: PfCDPK1 kinase inhibitors, biochemical, TCAMS library (AID 1159585;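 further: inhibitors leave more ATP so luminescence rises with inhibition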)). Conditions: recombinant PfCDPK1, Kinase-Glo ATP depletion luminescence.
Chain of Calcium-dependent protein kinase 1 (Plasmodium falciparum (isolate 3D7)) (P62344 whole entry, looked up): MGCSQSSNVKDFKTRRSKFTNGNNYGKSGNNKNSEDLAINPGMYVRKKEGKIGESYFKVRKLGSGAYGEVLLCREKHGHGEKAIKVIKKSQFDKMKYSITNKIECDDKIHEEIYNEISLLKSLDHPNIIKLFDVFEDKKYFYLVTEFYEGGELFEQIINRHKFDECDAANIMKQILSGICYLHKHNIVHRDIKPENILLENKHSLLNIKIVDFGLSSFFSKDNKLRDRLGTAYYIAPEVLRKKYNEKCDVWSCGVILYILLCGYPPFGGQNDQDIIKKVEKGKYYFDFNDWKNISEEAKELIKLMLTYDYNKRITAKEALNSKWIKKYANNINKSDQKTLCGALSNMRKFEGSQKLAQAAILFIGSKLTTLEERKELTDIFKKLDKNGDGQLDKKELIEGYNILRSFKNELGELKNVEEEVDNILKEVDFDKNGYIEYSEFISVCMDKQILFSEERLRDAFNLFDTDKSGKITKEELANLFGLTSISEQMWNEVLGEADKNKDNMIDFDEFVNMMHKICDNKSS

outcome, inactive:
O=[N+]([O-])c1cccc(C=NNc2ccnc3cc(F)ccc23)c1
COc1cc(N(Cc2ccc(F)cc2)C(=O)c2ccc(-c3ccccc3)cc2)ccc1OCCN1CCCC1
CCCCNc1c(C(=O)OCC)c(C)nc2c1[nH]c1ccccc12
COc1ccc(/C=C/C(=O)NCCCCCN2CCC(c3c[nH]c4ccccc34)CC2)cc1O
CCc1cc2c(Sc3nnc(N)s3)ncnc2s1
CCCc1cc(=O)oc2cc(OC)c(C(=O)CC(C)C)c(OC)c12
O=C(NOCCOc1ccccc1)c1ccccc1
CC(c1cccc(S(=O)(=O)NCc2cccc(C(F)(F)F)c2)c1)N1CCC(N2CCCCC2)CC1 (stereo unspecified)
CC1CCN(c2nc(C(=O)NCCc3ccc(Cl)c(Cl)c3)c(C(C)C)s2)CC1
OCCN1CCN(Cc2cccc(-c3ccc(-c4nc5ccc(C(F)(F)F)cc5[nH]4)cc3)c2)CC1
Cc1cnc(-c2ccc(NC(=O)c3coc4ccc(N5C[C@@H](C)N(C)[C@@H](C)C5)cc34)cc2)o1
CN1CCC(NCc2cccc(-c3cccc(S(=O)(=O)NCc4ccccc4)c3)c2)CC1
COc1ccc(CNC2CCN(C)CC2)cc1-c1ccc(S(=O)(=O)NC2CCC2)c(C)c1
CN1CCN(CCCN(Cc2csc(-c3ccc(CNCc4ccccc4)cc3)n2)S(=O)(=O)c2ccccc2Cl)CC1
Cc1ccc(-c2cccc3c(NC(=O)Nc4ccc5nccc(N6CCN(C)CC6)c5c4)cccc23)cn1
CCCCCCCCOc1c(OCC)cc(Cc2cnc(N)nc2N)cc1OCC

Source: PubChem BioAssay
